# In the library only some 1% were active in any assay of this set; here they are far more common.
# SNCA viab count – GF-AFC viability counterscreen for inhibitors of alpha-synuclein gene (SNCA) expression | HEK-293-SNCA-luc viability, GF-AFC fluorescence, 24 h | Potency, µM (titrated, usually from 57.1 µM), for inactives: at the highest dose activity change, negative = cytotoxicity, hits mostly cytotoxic | actives 0.12% (n = 150,000);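 also: potency is read from the fitted curve at half-maximal effect; 0% = DMSO-treated cells and -100% = medium-only wells without cells; nearly all actives have a fitted effect of over 30% in size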
#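 HEK-293-SNCA-luc cells (1500/well) plated 24 h, then exposed 24 h to a dilution series; GF-AFC added 30 min at 37C, fluorescence 405/540 nm; normalised to medium-only and DMSO wells, Hill fit.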
# GPT2 inh – Primary qHTS assay for inhibitors of Glutamate pyruvate transaminase 2 (GPT2) | Potency, µM (doses to about 57.7 µM), inactives show at the top dose activity change, negative = inhibition, usual class: inhibitors | Recombinant GPT2, coupled pyruvate oxidase/HRP Amplex Red fluorescence | Alanine aminotransferase 2 (Homo sapiens), Q8TD30 | actives 0.25% (n = 100,000); also: potency is read from the fitted curve at half-maximal effect; nearly all actives have a fitted effect of over 60% in size
#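 Fluorescence of coupled pyruvate oxidase/HRP/Amplex Red system (50uM Amplex, 30 min, dark) reports pyruvate formed by GPT2. Enzyme reaction: 10ng/uL GPT2, 2mM L-alanine, 250uM a-KG, 30 min room temperature, pH 7.5; 50uM AOA control.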
# SNCA expr inhib – Primary qHTS assay for inhibitors of alpha-synuclein gene (SNCA) expression | HEK-293 SNCA-luciferase knock-in, luminescence, 24 h | Potency, µM (series often up to 57.2 µM), for inactives: top-dose activity change, negative = inhibition, actives largely listed as inhibitors | actives 0.17% (n = 140,000);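 also: potency is read from the fitted curve at half-maximal effect; plate controls were DMSO cells for no effect and cell-free wells for full effect; nearly all actives have a fitted effect of over 45% in size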
# IP6K1 inhibitor – Primary qHTS assay for small molecule inhibitors of Inositol hexaphosphate kinase 1 (IP6K1). Inositol hexakisphosphate kinase 1 (Homo sapiens), Q92551. actives 0.81% (n = 140,000). IP6K1 kinase, ADP-Glo luminescence, 2 h; active compounds read low. activity change, % (series mostly up to about 58 µM); in the data active = activity change below about -25%
# Target sequence (Q92551 whole entry, looked up): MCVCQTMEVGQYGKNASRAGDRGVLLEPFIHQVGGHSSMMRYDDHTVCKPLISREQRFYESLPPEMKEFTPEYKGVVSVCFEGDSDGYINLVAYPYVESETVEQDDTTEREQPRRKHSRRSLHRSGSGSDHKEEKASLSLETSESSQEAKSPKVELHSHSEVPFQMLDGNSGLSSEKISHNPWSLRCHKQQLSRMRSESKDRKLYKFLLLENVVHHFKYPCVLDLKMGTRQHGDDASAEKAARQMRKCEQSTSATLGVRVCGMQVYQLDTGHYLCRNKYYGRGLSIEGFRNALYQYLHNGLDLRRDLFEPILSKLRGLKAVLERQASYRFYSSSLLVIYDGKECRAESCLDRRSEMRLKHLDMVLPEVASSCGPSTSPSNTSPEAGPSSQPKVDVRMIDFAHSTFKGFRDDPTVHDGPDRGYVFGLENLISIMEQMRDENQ
#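 ADP-Glo luminescence measures ADP made by human IP6K1 during a 2 h RT reaction with ATP/IP6 (mix at 1.3 mM/130 uM); top library doses 57.5 and 19.1 uM final.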
# Starred values were filed as active, the others as inactive; i = inactive; ? = inconclusive; . = no result given; ! = not confirmed by another sample; [ ] = dose if it differs, or a comment. Unless noted, calls follow the shape of the dose curve; as a rule, active = well fitted curve in the direction sought with a large enough effect; inconclusive = small, poorly fitted or top-dose-only effect, or another doubt; inactive = no such curve, though single readings can be large; an effect the other way counts as inactive or inconclusive. Unless noted, % is scaled to controls: 0 for no effect and ±100 for the full control effect.
SMILES,SNCA viab count,GPT2 inh,SNCA expr inhib,IP6K1 inhibitor
Cc1nn(-c2ccccc2)c2c1C(C)N(C1CCN(C(=O)c3ccc(F)cc3)C1)C2=O (configuration not stated),.,.,.,-3
CCN(C(=O)c1c(O)c2c(Cl)cccc2n(C)c1=O)c1ccccc1,?,4%,5.4µM*,.
CCc1nc2c(c(-c3ccc(Cl)cc3)n1)CCN(Cc1ccc(C#N)cc1)CC2,-11%,-10%,-2%,-2
COc1ccc(OC)c(CN2CCCn3nc(C)c(-c4ccccc4OCc4ccccc4)c32)c1,4µM*,i,?,1
OC[C@H]1O[C@@H](Oc2cc(O)cc(/C=C/c3ccc(O)cc3)c2)[C@H](O)[C@@H](O)[C@@H]1O,-16%,?,.,19
Cc1cccc(NC(=O)Cn2c(N3CCc4ccccc4C3)nc(C)cc2=O)c1,-25%,i,?,10
CCC(C(=O)N1CCN(c2ccccc2)CC1)n1nc(C)n2c(cc3sccc32)c1=O (configuration not stated),-16%,.,-5%,-8
Cc1ccc(-n2ncc3c(N4CCCCC4)ncnc32)cc1Cl,7%,.,7.1µM*,-4
COC(=O)c1cccnc1-n1c(=O)c2cccnc2n(CC(=O)Nc2c(C)cc(C)cc2C)c1=O,-7%,.,12%,18
CC(CN1c2ccccc2Sc2ccccc21)N(C)C (configuration not stated),4%,10µM*!,2%,-17
Cn1c(=O)n(-c2ccc3c(c2)OCO3)c2nc(-c3ccc(Cl)cc3)nc(C(N)=O)c21,1%,.,32µM*,14
COc1ccccc1NC(=O)Cn1nc2c3cc(F)ccc3n(Cc3cccc(C)c3)cc-2c1=O,-12%,.,-4%,7
COCCN1Cc2sccc2N(C[C@@H](O)COCc2ccccc2)CCC1=O,.,.,.,0
Cc1ccc2c(CN3CCN(Cc4ccccc4Cl)CC3)cc(=O)oc2c1,1%,.,-5%,-16
CN1CCN(Cc2ccc(NC(=O)Nc3ccc(Oc4cc(NC(=O)C5CC5)ncn4)cc3)cc2C(F)(F)F)CC1,?,?,0.48µM*,-5
C[C@](N)(Cc1ccc(O)c(O)c1)C(=O)O,?,7.9µM*,3%,4
Cc1nnc2ccc(N3CCN(C(=O)c4ccc(Cl)cc4)CC3)nn12,.,.,.,10
Oc1ccc(C=Cc2cc(O)cc(O)c2)cc1,-5%,-27%,12µM*,.
CC(C)CNC(=O)c1ccc2oc(-c3ccccn3)nc2c1,4%[87.6 µM],i,?,-14
Nc1nc2c(ncn2COC(CO)CO)c(=O)[nH]1,-18%,-22%,0.086µM*!,12
COCCN1CCOc2nc(-c3cc4ccccc4o3)ncc2C1=O,-5%[87.6 µM],-7%[88.5 µM],8.9µM*,-6
COc1ccc(-c2cc(C(=O)NCC(C)C)c3c(C4CCCN4)nn(C)c3n2)cc1 (configuration not stated),-11%,4%,11%,15
CCOc1ccc(-n2nc3ccc(NC(=O)Cc4ccccc4)cc3n2)cc1,28µM*,.,28µM*,-6
CC(C)[C@H](CO)Nc1nc(Nc2cccc(Cl)c2)c2ncn(C(C)C)c2n1,24µM*,-6%,5%,.
O=C(/C=C/c1ccc(O)c(O)c1)OCCc1ccccc1,-21%,-3%,44%,.
SMILES,SNCA viab count,GPT2 inh,SNCA expr inhib,IP6K1 inhibitor
CCOc1ccc(C(c2c(C)[nH]n(-c3ccccc3)c2=O)c2c(C)[nH]n(-c3ccccc3)c2=O)cc1OC,?,.,35%,-30*
COc1ccc(CN2CCCn3nc(C)c(-c4ccccc4Oc4ccccc4)c32)cc1O,?,i,6.3µM*,4
CCS(=O)(=O)Nc1ccc2[nH]c(O)c(C(=Nc3ccc(CN4CCCCC4)cc3)c3ccccc3)c2c1,?,-20%,1.2µM*,.
O=[N+]([O-])c1cc(-c2nc(-c3ccccc3)no2)ccc1N1CCCCC1,7%,.,10µM*,8
CS(=O)c1ccc(-c2nc(-c3ccc(F)cc3)c(-c3ccncc3)[nH]2)cc1 (configuration not stated),8%,1%,12µM*,3
O=C1CC2(CCN(Cc3ccsc3)CC2)Oc2ccccc21,10%[87.6 µM],-2%[88.5 µM],132%[87.6 µM],11
COc1cccc(CNC(=O)C2CCN(c3nccc(Nc4ccccc4OC)n3)CC2)c1,-6%,i,4%,15
C=CCn1c(=O)c2cnc(Nc3ccc(N4CCN(C)CC4)cc3)nc2n1-c1cccc(C(C)(C)O)n1,?,-6%,0.48µM*,6
COc1cc(C)c(Sc2cnc(NC(=O)c3ccc(CNC(C)C(C)C)cc3)s2)cc1C(=O)N1CCN(C(C)=O)CC1 (configuration not stated),27µM*!,0%,?,-13
COc1ccccc1C(=O)NC1CCN(Cc2ccc(-c3cc(F)ccc3OC)cc2)C1 (configuration not stated),.,.,.,4
CN1CCc2c(sc3c2C(=O)NC(c2ccc(OC(=O)c4ccc(Cl)cc4)cc2)N3)C1 (configuration not stated),24%,.,-17%,-2
COC(=O)CNC(=O)C1CCCN1C(=O)c1cccc(-c2cccc(OC)c2)c1 (configuration not stated),11%[12.5 µM],4%,21%,-9
Cc1ccc(C)c(N2CCN(c3nc4ccccc4c(=O)n3-c3ccccc3)CC2)c1,25%,.,2.5µM*,-8
CCOC(=O)c1ccc(O)c(O)c1,9%[23.9 µM],28µM*,-38%[25.6 µM],16
Cn1c(=O)c2c(n3c4ccccc4nc13)NC(=O)CC2c1cccc(F)c1 (configuration not stated),14%,.,35%,-3
O=C(C1CCCN1c1nccc(Nc2ccccc2F)n1)N1CCN(Cc2ccccc2)CC1 (configuration not stated),5%[12.5 µM],i,5%,-7
COc1ccc2[nH]c3c(c2c1)CCNC31CCN(C(=O)c2cccn2C)CC1,1%[12.5 µM],i,25µM*,-2
Cc1nc(Nc2n[nH]c3c2CN(C(=O)NC(CN(C)C)c2ccccc2)C3(C)C)c2sccc2n1 (configuration not stated),7.5µM*,4%,.,-5
O=C(Cc1c[nH]c2ncc(-c3cccc(O)c3)cc12)N1CCOCC1,-20%[87.6 µM],i,?,-17
O=[N+]([O-])c1ccc2c(c1)S(=O)(=O)C=C2,?,-9%,5µM*,.
O=C(O)Cc1cccc(OCCCN(Cc2cccc(C(F)(F)F)c2Cl)CC(c2ccccc2)c2ccccc2)c1,10%,24µM*,-6%,.
C#CCn1c(=O)n(-c2cccc(Cl)c2C)c(=O)c2c3c(sc21)CN(C(C)=O)CC3,-25%,.,4µM*,6
Oc1ccc(-c2nc(C3CC3)nc3c2CN(Cc2cccc4ccccc24)CC3)cc1,?,-14%,?,12

# Compound activity: PubChem BioAssay, National Center for Advancing Translational Sciences (NCATS)
